36 molecules from PubChem BioAssay (EPA / NIEHS) can be followed below.

Activity calls are given as the source filed them. The calls were made as follows: active = hit-call score of the fitted dose curve at least 0.9, where 1 is the maximum; inactive = score below 0.9.

The assay can be described thus: ATG_TAL_CIS: Attagene CIS-FACTORIAL HepG2 Assay for human TAL Basal Promoter (AID 2282966).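 Also: background control endpoint measuring basal TAL promoter reporter mRNA not a specific factor.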 The note with it: HepG2 Attagene cis-factorial TAL promoter reporter; actives raise or lower the signal. A digest of the protocol: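 Background-control endpoint: basal TAL promoter reporter transcripts in transiently transfected HepG2, measured 24 h after dosing. Read-out by RT-PCR with fluorescent primer extension and capillary electrophoresis; gain or loss of signal fitted relative to DMSO.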
As to `COP(=O)(OC)OC(Br)C(Cl)(Cl)Br` (stereo unspecified), the call was inactive.

Regarding `CCOP(=S)(OCC)SCCSCC`, the result was inactive.

Take `CSc1nnc(C(C)(C)C)c(=O)n1N`: the call was inactive.

Turning to `CC(C)N(C(=O)SCC(Cl)=C(Cl)Cl)C(C)C`, the call was inactive.

Turning to `O=C(O)c1cc(Oc2ccc(C(F)(F)F)cc2Cl)ccc1[N+](=O)[O-]`, the molecule was called inactive.

For the molecule `COc1cccc(C(=O)NN(C(=O)c2cc(C)cc(C)c2)C(C)(C)C)c1C`, the result was inactive.

Regarding `CC(C1CC1)C(O)(Cn1cncn1)c1ccc(Cl)cc1` (stereo unspecified), the molecule was called inactive.

Turning to `CCOP(=S)(OCC)Oc1cc(C)nc(C(C)C)n1`, the outcome was inactive.

Consider `CCOP(=O)(OCC)Oc1cc(C)nc(C(C)C)n1`, for which the result was inactive.

As for `CCOP(=O)(NC(C)C)Oc1ccc(SC)c(C)c1` (stereo unspecified), the result was inactive.

Regarding `CN(C)[C@@H]1C(=O)C(C(N)=O)=C(O)[C@@]2(O)C(=O)C3=C(O)c4c(O)cccc4[C@@](C)(O)[C@H]3[C@H](O)[C@@H]12`, the molecule was called inactive.

Consider `CCC(=NOC/C=C/Cl)C1=C(O)CC(C2CCOCC2)CC1=O` (stereo unspecified), for which the call was inactive.

`Cc1ccn2nc(S(=O)(=O)Nc3c(F)cccc3F)nc2n1`: the molecule was called inactive.

As for `CCCOc1nn(C(=O)NS(=O)(=O)c2ccccc2C(=O)OC)c(=O)n1C`, the outcome was inactive.

For `Cc1nn(-c2cc(NS(C)(=O)=O)c(Cl)cc2Cl)c(=O)n1C(F)F`, the molecule was classed as inactive.

In the case of `CCOP(=O)(SC(C)CC)N1CCSC1=O` (stereo unspecified), the call was inactive.

By AC50 is commonly meant the concentration at which the activity in the assay is half-maximal. Take `CCCCSP(=O)(SCCCC)SCCCC`: the half-maximal activity concentration (AC50) was 13 µM (active).

For `C[N+]1(C)CCCCC1`, the molecule was called inactive.

With `Nc1nc(N)nc(NC2CC2)n1`, the molecule was called inactive.

On to `CCc1cccc(CC)c1N(COC)C(=O)CCl`, for which the outcome was inactive.

`CC1=NNC(=O)N(/N=C/c2cccnc2)C1`: the molecule was called inactive.

In the case of `CCCOCC(=Nc1ccc(Cl)cc1C(F)(F)F)n1ccnc1`, the molecule was classed as inactive.

For `CON=C(C(=O)OC)c1ccccc1CON=C(C)c1cccc(C(F)(F)F)c1`, the concentration at half-maximal activity (AC50) was 13 µM (active).

As for `C#CC(C)(C)NC(=O)c1cc(Cl)cc(Cl)c1`, the molecule was called inactive.

Take `CNC(=O)ON=C(C)SC`: the call was inactive.

As to `CNc1cnn(-c2cccc(C(F)(F)F)c2)c(=O)c1Cl`, the outcome was inactive.

On to `C[Si](Cn1cncn1)(c1ccc(F)cc1)c1ccc(F)cc1`, for which the call was inactive.

For the molecule `CCNc1nc(Cl)nc(NC(C)(C)C#N)n1`, the molecule was classed as inactive.

For the molecule `CCCCOC(=O)c1ccccc1C(=O)O`, the call was inactive.

On to `CCOP(=S)(OCC)Oc1ccc([N+](=O)[O-])cc1`, for which the outcome was inactive.

Turning to `CCOC(=O)CC(SP(=O)(OC)OC)C(=O)OCC` (stereo unspecified), the molecule was classed as inactive.

Consider `CCc1cccc(C)c1N(C(=O)CCl)C(C)COC` (stereo unspecified), for which the outcome was inactive.

With `CCOC(=O)COc1cc(-c2nn(C)c(OC(F)F)c2Cl)c(F)cc1Cl`, the result was inactive.

Turning to `FC(F)C(F)(F)OCC(Cn1cncn1)c1ccc(Cl)cc1Cl` (stereo unspecified), the call was inactive.

Regarding `CC(C)[C@H](C(=O)O[C@H](C#N)c1cccc(Oc2ccccc2)c1)c1ccc(Cl)cc1`, the molecule was classed as inactive.

As for `CC(=NC#N)N(C)Cc1ccc(Cl)nc1`, the result was inactive.
